Compounds without any hit were thinned out: in the full panel of roughly 83,000, 20% have a hit.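 Cells were grown in 96-well plates and exposed to the test compound at a single concentration for 48 hours; results are reported as percent growth, with values below 10 considered active.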 Activity calls are given as the source filed them.

The subject of this experiment is NCI-H226 lung. Put plainly: NCI-60 one-dose screen, 48 h (100 = growth as untreated, 0 = no growth, -100 = all killed). The conditions noted are these: 10 µM.
On to `COc1cccc(-c2ccnc(/N=C(\N)Nc3ccc(S(=O)(=O)Nc4nc(C)cc(C)n4)cc3)n2)c1`, for which the growth was 80.3% (inactive).

As for `O/N=C(\CSc1nnc(-c2c[nH]c3ccccc23)n1-c1ccccc1)c1ccc(Cl)cc1`, the growth was 14.3% (inactive). Regarding `COC(=O)c1c(C(=O)OC)c2n(c1C)[C@@H]([C@@H](C)[C@H]1CC[C@H]3[C@@H]4CCC5=CC(=O)CC[C@]5(C)[C@H]4CC[C@]13C)SC2`, the growth was 15.7% (inactive). To `Cc1ccc(-c2cc(C(=O)N=Nc3c(O)[nH]c4ccc(Br)cc34)c3ccccc3n2)cc1` belongs 65.3% (inactive). For the compound `COc1ccc(-c2c(N)c(=O)n(C)c3ccccc23)cc1`, the growth was 46.5% (inactive).

As for `O=c1cc(-c2ccccc2)oc2cc(OCCCNCc3ccccc3)cc(O)c12`, the growth was 46.4% (inactive). To `COc1cccc2nc(Nc3cccc(NC(=O)c4ccc(CN5CCCN(C)CC5)c(C(F)(F)F)c4)c3)ccc12` belongs -70.5% (active); to `COc1ccc(-c2cc(-c3cc(C(=O)c4ccc(Br)cc4)n4ccc(C)cc34)nc(N)c2C#N)cc1`, 60.4% (inactive); to `O=C1CCC(N2Cc3c(NCc4ccc(-c5ccccc5)cc4)cccc3C2=O)C(=O)N1` (configuration not stated), 55.1% (inactive). The figure for `COc1ccc(CN2[C@@H](C(=O)NCc3ccc(C(=O)NO)cc3)Cc3c([nH]c4ccccc34)[C@@H]2C2CC2)cc1` is 50.8% (inactive); for `CCOC(=O)c1c(CSc2ccccc2)n(C)c2cc(CN(C)C)c(O)c(CN(C)C)c12` it is 46.6% (inactive); for `CCOC(=O)CNC(=O)CN(Cc1ccccc1)C(=O)[C@@]1(C)CCC[C@]2(C)[C@H]3C[C@H]4C(C(C)C)=C[C@]3(CC[C@H]21)[C@@H]1C(=O)OC(=O)[C@@H]14` it is 71.3% (inactive). For `CC(=O)Nc1ccc(-c2cn(-c3cccc(C(=O)Nc4cc(C(F)(F)F)cc(C(F)(F)F)c4)c3)nn2)cn1`, the growth was -68% (active).

Turning to `NS(=O)(=O)c1ccc(N=Nc2c(O)n(CC(=O)Nc3ccccc3Br)c3ccccc23)cc1`, the growth was 14.4% (inactive). Regarding `N#Cc1c(Cl)nc(SCc2ccc(F)cc2)nc1-c1ccc(F)cc1`, the growth is 71.3% (inactive). The figure for `CN(C)c1ccc(/C=C/C(=O)c2ccc(NC(=O)CN3C(=O)NC(C)(c4ccccc4)C3=O)cc2)cc1` (configuration not stated) is 53.2% (inactive); for `Cc1cc(C)nc(NS(=O)(=O)c2ccc(N/C(N)=N/c3nccc(-c4cccs4)n3)cc2)n1` it is 77.8% (inactive). To `COc1ccc(/C=C/C(=O)c2ccc(N3CCN(C)CC3)cc2)c(C(F)(F)F)c1` belongs 46.4% (inactive); to `Clc1ccc(/C=N/Nc2ncnc3sc4c(c23)CCN(Cc2ccccc2)C4)cc1`, -54.2% (active). To `COc1cccc(/C=N/NC(=O)c2ccc3nc(-c4ccc(Cl)cc4)[nH]c3c2)c1O` belongs -85.8% (active); to `COc1ccc(-c2nc(S(=O)(=O)c3ccc(C)cc3)c(S(=O)(=O)CC(=O)N(C)Cc3ccccc3)o2)cc1`, 78.7% (inactive); to `CC1=C2C(=C[C@@](C)(CO)[C@@H]2O)/C(=N\N)[C@](C)(O)C12CC2`, -41.2% (active). For the compound `CC(=O)c1ccc(Nc2nc(SC(C)C)nc(-c3ccccc3)c2C#N)cc1`, the growth was -25.1% (active). The figure for `CCN1CCN(Cc2ccc(NC(=O)c3cccc(-n4cc(-c5ccc(NC(C)=O)nc5)nn4)c3)cc2C(F)(F)F)CC1` is 99.9% (inactive).

In the case of `CC(C)c1ccc(C(=O)Nc2sc3c(c2C(N)=O)CCC(=O)C3=O)cc1`, the growth is 86.6% (inactive). Consider `COc1cc(C2CC(c3ccc(C)cc3)=Nc3c(N)nc(N)nc3N2)ccc1Oc1nc(Nc2ccc(F)cc2)nc(N(C)C)n1` (configuration not stated), for which the growth is 61.4% (inactive).

`O=c1c2ccccc2nc(COc2ccccc2)n1/N=C/c1ccc(N2CCCC2)cc1`: the growth is 105% (inactive). As to `CCN1CCN(c2ccc(NC(=O)Nc3ccc4c(c3F)CCN4c3ccnc(C(=O)NC)c3)cc2C(F)(F)F)CC1`, the growth is 95% (inactive). The figure for `O=c1[nH]c2ccccc2cc1CSc1ccc(Nc2nccc(-c3ccc4ccccc4c3)n2)cc1` is 19% (inactive); for `O=C(CNc1nc(-c2ccccc2)cs1)Nc1cccc(Cl)c1` it is 44.8% (inactive). Regarding `O=c1[nH]c2ccccc2cc1CSc1ccc(Nc2nccc(-c3ccc(Cl)cc3)n2)cc1`, the growth is -70.5% (active).

Consider `O=C1Nc2cc(-c3ccc(NC(=O)c4cccc([N+](=O)[O-])c4)cc3)ccc2/C1=C/c1ccc[nH]1`, for which the growth was 76.7% (inactive). Regarding `COc1ccc(-c2ccc(/C=N/NC(=O)c3[nH]c4ccc(Br)cc4c3-c3ccccc3)o2)cc1`, the growth is 44.1% (inactive).

On to `CN1CCN(c2ccc(C(=O)/C=C/c3cc(C(F)(F)F)ccc3Cl)cc2)CC1`, for which the growth is -93% (active). The figure for `COc1ccc(-c2cc(-c3cc(C(=O)c4ccccc4)n4ccc(C)cc34)nc(N)c2C#N)cc1` is 36.4% (inactive); for `O=C(Nc1ccc(I)cc1)Nc1nc2ccc([N+](=O)[O-])cc2s1` it is -74.2% (active).

Regarding `CCCCCCCCCCCCCCCCCCCC(=O)NCCc1c[nH]c2ccc(O)cc12`, the growth was 87.6% (inactive).

The values are drawn from PubChem BioAssay (NCI).
